Screens: PubChem, National Center for Advancing Translational Sciences (NCATS)
The list is not random: actives were taken first. Their share in the collection is about 14%.
Pf growth 48h – P. falciparum growth inhibition at 48 hours (one generation); P. falciparum luciferase growth in erythrocytes, 48 h; Potency, µM (series often up to 28.7 µM), inactives show top-dose activity change, negative = inhibition, actives largely listed as inhibitors; 310,000 tested, 5.9% active; also: potency is read from the fitted curve at half-maximal effect
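Luciferase-expressing P. falciparum in infected erythrocytes (2% hematocrit, 0.1% parasitemia final) in RPMI 1640/0.5% Albumax were exposed to compound for 48 hours at 37 C, 5% CO2; growth read as luminescence.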
HCMV antiviral – blocks human cytomegalovirus replication. HFF cells, HCMV-luciferase reporter, 72 h; stronger effect = lower value. AID 1259415. activity change, negative = inhibition, % at 57.5 µM. 410,000 tested, 4.5% active; in the data active = activity change below about -60%; inconclusive = no clear call, values can overlap the other calls; inactive = above about -39%
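Steps: HFFs plated, 16 h 37C; compounds added; HCMV-luciferase added to MOI 1 PFU/cell; 72 h 37C; OneGlo reagent, 5 min room temperature; luminescence read, normalized to controls.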
Giardia FBPA inh – blocks Giardia fructose-bisphosphate aldolase activity | purified Giardia FBPA | AID 2451 | 290,000 tested, 0.71% active | Potency, µM (series often up to 59.6 µM), without a hit: top-dose activity, negative = inhibition, actives largely listed as inhibitors | A8B2U2; also: potency is read from the fitted curve at half-maximal effect; nearly all actives have a fitted effect of over 55% in size
Target sequence (A8B2U2 whole entry, looked up): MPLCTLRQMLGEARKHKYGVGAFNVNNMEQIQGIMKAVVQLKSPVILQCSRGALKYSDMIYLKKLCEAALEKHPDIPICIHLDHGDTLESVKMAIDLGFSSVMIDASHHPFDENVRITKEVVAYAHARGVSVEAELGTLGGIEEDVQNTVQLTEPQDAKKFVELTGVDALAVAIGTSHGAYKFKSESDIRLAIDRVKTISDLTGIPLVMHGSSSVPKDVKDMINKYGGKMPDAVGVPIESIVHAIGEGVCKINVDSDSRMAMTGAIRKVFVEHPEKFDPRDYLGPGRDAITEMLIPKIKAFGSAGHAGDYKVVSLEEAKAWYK
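40 nM FBPA preincubated 10 min at RT with compound (up to 57.5 uM final), then substrate plus GAPDH/TPI/NAD/arsenate coupling and diaphorase/resazurin added. Fluorescence read after 20 min at RT, 525/598 nm.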
Sm TGR block – inhibitors of Schistosoma mansoni thioredoxin glutathione reductase; AID 485364; purified TGR, DTNB reduction, TNB absorbance 405 nm; Potency, µM (doses to about 114 µM), inactives show top-dose activity change, negative = inhibition, actives largely listed as inhibitors; 360,000 tested, 3% active; also: potency is read from the fitted curve at half-maximal effect; nearly all actives have a fitted effect of over 60% in size
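TGR 20 nM + NADPH 100 uM (dispensed conc.), cpd preinc 15 min RT; start with NADPH (500 uM addition) then DTNB (15 mM addition). Kinetic TNB absorbance, 405 nm filter. Four-parameter Hill fit across titration.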
Pf growth 96h – P. falciparum growth inhibition at 96 hour, primary screen for plastid delayed-death inhibitors; P. falciparum luciferase reporter growth, 96 h; Potency, µM (top dose mostly 28.7 µM), for the others: at the top dose activity change, negative = inhibition, usual class: inhibitors; 320,000 tested, 6.9% active; AID 504834; also: potency is read from the fitted curve at half-maximal effect
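Delayed-death screen, second-generation endpoint: infected erythrocytes, 2% hematocrit, 0.05% parasitemia final; 96 hours at 37 C, 5% CO2; luciferase detection reagent; luminescence decrease equals reduced growth.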
* hit, by the source's call; ? = inconclusive; / = no result shown; [ ] = another dose, or the depositor's remark. Unless noted, calls follow the shape of the dose curve; as a rule, active = well fitted curve in the direction sought with a large enough effect; inconclusive = small, poorly fitted or top-dose-only effect, or another doubt; inactive = no such curve, though single readings can be large; an effect the other way counts as inactive or inconclusive. % is scaled to controls: 0 for no effect and ±100 for the full control effect.

SMILES	Pf growth 48h	HCMV antiviral	Giardia FBPA inh	Sm TGR block	Pf growth 96h
Cc1cc(O)c(C(c2ccccc2Cl)N2CCCCC2)c(=O)n1Cc1ccco1 (centres undefined)	/	3.9	/	4.47µM*	/
CN(C)S(=O)(=O)c1ccc(C(=O)NCCOc2ccccc2)cc1	143.3%	147.4	4.1%	-0.7%	/
CN(C/C=C/C#CC(C)(C)C)Cc1cccc2ccccc12	-9.5%	-79.7*	-7.4%	/	-9.8%
O=S(=O)(Cc1ccccc1)NCCc1cccc(Cl)c1	-19.4%	-16.9	0.9%	3.2%	3.29µM*
Cc1ccc(S(=O)(=O)N2CCN(C(C)C(=O)Nc3ccccc3-c3ccccc3)CC2)cc1 (centres undefined)	9.28µM*	?	-0.1%	-10.4%	7.38µM*
COc1ccccc1OCCNC(=O)c1ccccc1C	23.1%	-7.1	1.5%	0.2%	/
Cc1ccc(S(=O)(=O)C(CNC(=O)Cc2ccc(Cl)cc2)c2cccs2)cc1 (centres undefined)	/	-4.1	/	-29.4%	/
CCN(CC)CCCN(C(=O)c1ccc(Br)cc1)c1nc(-c2ccc(OC)cc2)cs1	?	-36.3	-24.6%	-2.8%	-28.4%
CCCCn1c(-c2ccc(OC)cc2)nc2c(=O)n(C)c(=O)[nH]c21	-11.9%[0.00184 µM]	-7.4	-29.2%	-5.0%	1.65µM*
Cc1nn(CC(=O)Nc2ccc(N3CCOCC3)cc2)c(C)c1Cl	15.1%	1.0	/	-1.4%	-17.2%
COc1ccc(CCNC(=O)CCCCn2c(=O)c3ccccc3n(Cc3ccc(Cl)cc3)c2=O)cc1OC	/	1.3	/	5.1%	/
CCC(=NCc1ccc(Cl)c(Cl)c1)c1nc(-c2ccco2)oc1O	?	-34.9	3.8%	-2.9%	11.7µM*
Nc1nonc1-c1nc2ccccc2n1CC(=O)N/N=C/c1ccc(-c2cccc(C(=O)O)c2)o1	3.9%	-27.1	-14.1%	50.1µM*	0.0%
COC(=O)c1ccc(S(=O)(=O)N2CCCN(Cc3ccc(F)cc3)CC2)n1C	-3.2%	-64.2*	1.4%	?	15.8%
CCCSc1nc(N)nc2c1ncn2C1OC(CO)C(O)C1O (centres undefined)	/	-70.0*	/	/	/
O=C(Cn1nc(CNc2ccc(Br)cc2)[n+]2c1CCCCC2)c1ccc([N+](=O)[O-])cc1	2.08µM*	-91.5*	-5.9%	50.1µM*	?
COc1ccc(OC)c(/C=C/C(=O)N2CCN(S(=O)(=O)c3ccc(C)cc3C)CC2)c1	11.7µM*	-14.9	/	-5.5%	13.1µM*
O=C(CNC(=O)c1ccc(Cl)c([N+](=O)[O-])c1)OCN1C(=O)c2ccccc2C1=O	49.5%	18.5	/	?	35.0%
COc1ccc(Nc2oc(COc3ccccc3OC)nc2C#N)cc1	-16.9%	-79.6*	-8.0%	17.8µM*	?
O=C(O)CCC(=O)Nc1ccccc1C(=O)NCc1ccccc1	9.8%	-19.4	-0.7%	-3.6%	5.9%
CSc1ccc(/C=C/c2ccc3cccc(O)c3n2)cc1	-18.9%	-66.1*	-16.9%	6.7%	-25.9%
Cc1ccc(S(=O)(=O)N2C[C@H]3C(=O)C[C@@H](c4ccccc4)N(S(=O)(=O)c4ccccc4[N+](=O)[O-])[C@H]3C[C@H]2c2ccccc2)cc1	/	-19.2	/	/	/
O=C(Cc1ccccc1)N/N=C/c1ccccn1	/	-83.8*	/	/	/
Cc1cc(C)c(NC(=O)CNC(=O)Cc2ccc(S(=O)(=O)N3CCOCC3)s2)c(C)c1	?	10.4	/	-6.3%	-26.5%
Cc1cc(C)n(CCO)c(=O)n1	8.9%	29.6	-2.2%	17.8%	2.33µM*
SMILES	Pf growth 48h	HCMV antiviral	Giardia FBPA inh	Sm TGR block	Pf growth 96h
CC1CN(C(NC(=O)c2ccccc2)C(Cl)(Cl)Cl)CC(C)O1 (centres undefined)	11.3%	6.6	4.1%	20µM*	-25.4%
CCCN(CC(=O)Nc1ccccc1C)C(=O)COc1c(Cl)cccc1Cl	-7.1%	5.6	/	-2.5%	?
CCCCC(=O)NNC(=O)N1c2ccccc2Sc2ccccc21	-37.8%[0.00184 µM]	1.2	2.5%	-0.8%	-1.2%
CCn1c(=O)c2cc(C(=O)NCCCN3CCC(C)CC3)sc2c2ccccc21	/	-76.1*	/	-0.3%	/
CCCN1C(C(=O)c2ccccc2)=C(OC(=O)COc2ccc(C)cc2)c2ccccc2S1(=O)=O	/	-91.5*	/	10µM*	/
O=C(NCc1cccnc1)/C(=C\c1ccc(-c2ccc(Br)cc2)o1)S(=O)(=O)c1ccccc1	?	-102.6*	7.4%	50.1µM*	?
COc1ccccc1CN(C)C(=O)CN1CCN(S(=O)(=O)c2ccc3c(c2)OCCCO3)CC1	?	57.8	/	-14.8%	?
CC(C)c1cccc(OCCN2CCCC2)c1	-26.3%	3.1	?	8.5%	10.4µM*
O=C(N/N=C/c1ccccn1)c1ccc(N/N=C/c2ccccn2)cc1	?	-16.7	?	-3.2%	?
COc1ccc2c(c1)C1(Nc3ccccc3-c3nc4ccccc4n31)C(=O)N2C (centres undefined)	6.57µM*	-25.1	6.6%	-3.4%	14.8%
O=C(NC1CCCc2c1cnn2-c1cc(F)cc(F)c1)c1ccncc1 (centres undefined)	34.5%	-22.3	/	0.3%	?
Nc1c(C(=O)Nc2ccc(Br)cc2)sc2nc(N3CCOCC3)c3c(c12)CCCC3	/	-30.6	/	/	/
COc1ccc(C2c3[nH]c4ccccc4c3CCN2C(=O)c2ccccc2C(C)=O)c(F)c1 (centres undefined)	?	200.2	-4.2%	0.8%	-17.8%
CCOc1ccc(S(=O)(=O)n2nc(C)c(S(=O)(=O)N3CCCCC3)c2C)cc1	/	-3.0	/	-2.3%	/
COc1cccc(N2C(=NC(=O)C3CCCO3)SC3CS(=O)(=O)CC32)c1 (centres undefined)	-56.1%	-5.9	/	-7.7%	?
COc1ccc(S(=O)(=O)NCc2ccc(C(=O)N3CCN(Cc4ccccc4)CC3)cc2)cc1	-1.5%	?	/	-19.5%	29.1%
Cn1nc(CC(=O)NC2CCCCC2)c2ccccc2c1=O	-1.2%	1.6	-1.2%	4.8%	175.9%
Cc1cc(C)c(S(=O)(=O)Nc2ccc(C(N)=O)cc2)c(C)c1	-2.8%	-84.4*	-24.9%	0.0%	-16.2%
CC(C)CC(NC(=O)C(NC(=O)OC(C)(C)C)C(C)C)C(=O)NC(CCC(=O)OCc1ccccc1)C(N)=O (centres undefined)	1.85µM*	37.0	14.5%	16.6%	?
CC1CCCCC1NC(=O)c1ccc(-n2cncn2)cc1 (centres undefined)	/	4.8	/	/	/
COc1ccc(N2C(=O)CC(NC3CCCCNC3=O)C2=O)cc1 (centres undefined)	20.0%	23.2	0.6%	20µM*	?
Cc1cc(OCC(=O)N[C@@H](Cc2ccccc2)C(=O)O)c2c3c(c(=O)oc2c1)CCC3	-9.3%	-39.7	15.0%	7.7%	57.6%
O=C(NC(Nc1nc2ccc([N+](=O)[O-])cc2s1)(C(F)(F)F)C(F)(F)F)c1ccccc1Cl	1.47µM*	?	0.2%	2.7%	0.928µM*
COc1ccc(C(C(=O)NC(C)(C)C)N(Cc2cccs2)C(=O)CCC(=O)Nc2cc(C)on2)cc1 (centres undefined)	?	-4.5	0.0%	-3.7%	?
